# RTF Ca sens act = cardiac RTF calcium sensitivity activators, primary screen, biochemical, IANBD-TnC fluorescence, EC20 calcium; Troponin I, cardiac muscle (Homo sapiens) + Troponin T, cardiac muscle (Homo sapiens) + …; IANBD-labeled TnC RTF fluorescence at EC20 calcium; 0% EC20 calcium, 100% full calcium; activation, % at 7.2 µM; 340,000 compounds, 0.24% hits; AID 493008, 2010;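 active means activation above the mean over all tested compounds plus 3 SD, cut at about 30% in these data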;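 further: rise in fluorescence read as greater calcium sensitivity of cardiac thin filaments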
# CRFBP-R2 block = antagonists of CRF-BP/CRF-R2 complex, primary screen, cell-based, HEK293, calcium dye fluorescence, uHTS; CRF-induced calcium fluorescence; inhibition, % at 11.8 µM; 350,000 compounds, 0.59% hits; AID 588475, 2011;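 active means inhibition of the ligand-induced calcium signal above about 50% at the single tested concentration, limit read from the data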
# Cardiac RTF inh = cardiac RTF calcium sensitivity inhibitors, primary screen, biochemical, IANBD-TnC fluorescence, EC70 calcium. Troponin I, cardiac muscle (Homo sapiens) + Troponin T, cardiac muscle (Homo sapiens) + …. IANBD-labeled cardiac RTF, Ca2+ fluorescence. inhibition, % at 7.15 µM. 340,000 compounds, 0.12% hits. AID 493244, 2011;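 active means inhibition above the mean inhibition of all tested compounds plus 3 SD, cut at about 17% in these data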;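 further: assay run at fixed EC70 calcium of 1.6 mM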
# CRFR2-BP ag = agonists of CRF-BP/CRF-R2 complex, primary screen, cell-based, HEK293, calcium dye fluorescence, uHTS. CRF-binding protein / CRF receptor 2 complex (human). calcium dye fluorescence (FLIPR); percent of saturating CRF peptide response. activation, % at 13.2 µM. 350,000 compounds, 0.46% hits. AID 588473, 2011;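 active means activation of at least 50%, plus an integration ratio under a set limit after plate pattern correction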;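 further: plate controls were neutral control wells without compound for no effect and CRF at EC100 for full effect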
# RTF inh confirm = cardiac RTF calcium sensitivity inhibitors, confirmation, biochemical, fluorescence readout; inhibition, % at 7.15 µM; shares compounds with Cardiac RTF inh; 360 compounds, 8% hits; reconstituted cardiac thin filaments; AID 504635, 2011; in the data active means inhibition above about 18%
# * marks the source's active call; other numbers are inactive results; . = no result given. The list is not random: actives were taken first. Their share in the collection is about 1.3%.
SMILES,RTF Ca sens act,CRFBP-R2 block,Cardiac RTF inh,CRFR2-BP ag,RTF inh confirm
O=c1cc2c(=O)oc3cc(O)c(O)oc3c2c(O)c1O,-51,4,87*,0,68*
O=C(NCc1ccccc1)c1ccc(F)c(S(=O)(=O)N2CCOCC2)c1,-29,10,63*,0,-1
CC[C@@]1(O)C(=O)OCc2c1cc1n(c2=O)Cc2cc3c(N)cccc3nc2-1,-1,11,-10,0,.
CN(C)C(=O)Nc1ccccc1,-1,1,-8,0,.
O=C(NNc1ccccc1)c1ccc(Cl)c(Cl)c1,-4,35,-6,-1,.
COc1cc(C(=O)N2CCN(C(=O)C3CC3)CC2)cc(OC)c1OC,1,2,20*,3,-4
O=C(Nc1nnc(-c2ccccc2)o1)Nc1ccc(F)cc1F,-7,1,17*,1,4
O=C1CC(=O)N2N=C(c3ccc([N+](=O)[O-])cc3)SC2=N1,-1,15,19*,0,-3
CC(C)Cn1c(N)c(C(=O)COC(=O)COc2cccc(C(F)(F)F)c2)c(=O)n(C)c1=O,0,8,-2,-1,.
CCOc1ccc2nc3cc(N=Nc4ccc(N)nc4N)ccc3c(N)c2c1,-12,18,25*,7,41*
Cc1ccccc1OCC(=O)NCC(=O)OCc1ccc(Br)cc1,-1,6,1,1,.
CCOC(=O)[C@H](CCc1ccccc1)N[C@@H](C)C(=O)N1C(C(=O)O)C[C@@H]2CCC[C@@H]21 (stereo not given in full),2,-37,23*,2,-3
CN(CC(=O)Nc1cccc(F)c1)CC(=O)Nc1cccc(S(N)(=O)=O)c1,3,2,-9,1,.
COc1ccc(NC(=O)CN(C)C(=O)c2cc3c(s2)CCC3)cc1,-4,-25,20*,-1,0
O=C(N/N=C/c1ccc(Br)s1)c1cccc([N+](=O)[O-])c1,2,16,18*,-1,-1
Cc1nn(-c2cccc(C(F)(F)F)c2)c(Cl)c1/C=N/Nc1cccc(C(=O)O)c1,4,7,21*,2,-1
CC1CCCCN1C(=O)c1cc(Cl)ccc1[N+](=O)[O-] (stereo not given),-2,-3,20*,-3,-2
Cc1c(Cl)c([N+](=O)[O-])nn1CC(=O)NCc1cccs1,11,8,18*,-2,-3
O=C(O)C1Nc2c(O)cc(Cl)c([N+](=O)[O-])c2C2C=CCC12 (stereo not given),-37,15,86*,1,36*
c1ccc(CSC2=NCCCN2)cc1,-1,19,4,-1,.
Cc1cccc(NS(=O)(=O)c2cc3c(cc2C)NC(=O)CO3)c1,-3,7,2,3,.
CC1C(=O)N(Cc2ccc(F)cc2)c2ccccc2N1C(=O)c1c(F)cccc1F (stereo not given),0,36,-4,-3,.
CCOc1ccc(S(=O)(=O)N(CC(=O)NN=C2CCN(C)CC2)c2ccc(C)cc2)cc1,-2,1,-3,-1,.
COc1ccc([N+](=O)[O-])cc1NS(=O)(=O)c1ccc(C)cc1,1,21,0,-3,.
CC1(c2ccc(OC(F)F)cc2)NC(=O)N(CC(=O)Nc2cccc(S(N)(=O)=O)c2)C1=O (stereo not given),-1,-24,-2,-2,.
SMILES,RTF Ca sens act,CRFBP-R2 block,Cardiac RTF inh,CRFR2-BP ag,RTF inh confirm
CCOc1cccc(C(=O)Nc2ccc3c(c2)OCCO3)c1,0,6,-1,-3,.
CCc1ccc(NC(=O)CN(N=Nc2nonc2C)c2nonc2C)cc1,0,1,26*,2,-4
Cc1ccc(C(=O)OCC(=O)c2ccc(S(=O)(=O)N3CCCCC3)cc2)o1,-2,5,-1,0,.
CC(=O)Nc1ccc(NC(=O)C(C)OC(=O)C2CCN(S(=O)(=O)c3cccs3)CC2)cc1 (stereo not given),-1,-7,6,1,.
COc1ccc(/C=C/C(=O)NC(=S)Nc2ccc(C(=O)O)cc2)cc1,33*,13,58*,-2,-4
O=C(O)C(Cc1ccccc1)N1C(=O)/C(=C/C=C/c2ccco2)SC1=S (stereo not given),-20,8,64*,4,27*
O=C(CN1C(=O)NC2(CCCC2)C1=O)NNC(=O)c1ccc(F)cc1,4,0,-9,2,.
COc1ccc(C)cc1NS(=O)(=O)c1ccc2c(c1)N(C)CCO2,-1,2,6,0,.
Cc1ccc(C)n1Cc1ccc(C(=O)O)cc1,-35,-25,71*,-1,22*
O=C1N[C@@H](Cc2cnc[nH]2)C(=O)N2CCC[C@@H]12,3,-49,17*,0,-2
O=C(NCCCN1CCN(Cc2ccccc2)CC1)C1CCN(S(=O)(=O)N2CCC3(CC2)OCCO3)CC1,-6,6,18*,-1,3
O=C(NCc1cccnc1)c1cc(C(=O)C2CC2)c[nH]1,5,10,22*,0,-2
COc1cccc2c1NC(C(=O)O)C1CC=CC21 (stereo not given),-36,-7,19*,1,15
O=C(N/N=C/c1sc(N2CCOCC2)nc1-c1ccccc1)c1ccccc1Cl,5,27,-5,-2,.
COC(=O)CN(c1cc([N+](=O)[O-])ccc1OC)S(C)(=O)=O,0,0,-5,0,.
COc1ccc(C)cc1-n1nnnc1SCC(=O)NC1CCS(=O)(=O)C1 (stereo not given),-1,1,-2,0,.
CCc1cc2c(CN(C)Cc3ccccc3F)cc(=O)oc2cc1O,-4,9,18*,1,-6
COc1ccc(NC(=O)CC23CC4CC(CC(C4)C2)C3)cn1,0,-24,17*,1,2
COc1ccc(C(=O)Nc2ccc(C)cc2C(=O)c2ccccc2)c(OC)c1,8,-26,17*,11,-2
COC(=O)c1cc(=O)cc(C(=O)OC)o1,-4,24,13,0,.
Cn1c(Cn2cnc([N+](=O)[O-])n2)nnc1SCC(=O)Nc1ccccc1,-1,10,17*,-3,-1
COc1ccc(CN(C)C(=O)COC(=O)c2c(-c3ccccc3Cl)noc2C)cc1,-2,7,18*,0,-8
Cc1ccc(-n2c(SCC(=O)O)nc3sc4c(c3c2=O)CCCC4)cc1,-1,-12,17*,-2,-4
CCCCCCCCCCCCCCCC(=O)OC(CC(=O)O)C[N+](C)(C)C (stereo not given),5,32,18*,41,-5

# Compound activity as filed in PubChem.
